# Source: PubChem BioAssay (EPA / NIEHS)
# Calls of active or inactive are those of the source. How the source made its calls: active means hit-call score of the fitted dose curve at least 0.9, where 1 is the maximum; inactive means score below 0.9.
# Tests used:
# Conditions in all cases: mRNA level, 48 h; actives raise or lower the signal
# [1] = read-out: matrix metalloproteinase-10 (MMP10), MMP10 (gene 4319); assay: LTEA_HepaRG_MMP10: Life Technologies and Expression Analysis (LTEA) Assay for matrix metalloproteinase-10 (MMP10) using HepaRG (AID 2283517)
# Procedure, shortened: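 Transcript levels come from Fluidigm qRT-PCR normalized to three housekeeping genes, with curves fitted bidirectionally against 0.5% DMSO. Human HepaRG cells were dosed for 48 hours at concentrations up to 100 uM.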
# MYC, MYC (gene 4609) = assay: LTEA_HepaRG_MYC: Life Technologies and Expression Analysis (LTEA) Assay for MYC using HepaRG (AID 2283518)
# Procedure, shortened: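 HepaRG, ~100,000 cells/well, collagen I; 48 h plating; serum-free induction medium; 48 h dosing, duplicate, 100 uM top, half-log, 0.5% DMSO; total RNA → qRT-PCR MYC; gain/loss fit vs DMSO.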
# [2] = read-out: matrix metalloproteinase-3 (MMP3), MMP3 (gene 4314); assay: LTEA_HepaRG_MMP3: Life Technologies and Expression Analysis (LTEA) Assay for matrix metalloproteinase-3 (MMP3) using HepaRG (AID 2283519)
# Procedure, shortened: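 qRT-PCR read-out of MMP3 mRNA (normalised to three housekeeping genes) in HepaRG liver cells after 48 h chemical exposure; 8-point half-log series, top 100 uM, 0.5% DMSO vehicle. Bidirectional curve fitting against DMSO baseline.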
# [3] = read-out: Paternally Expressed 10 (PEG10), PEG10 (gene 23089); assay: LTEA_HepaRG_PEG10: Life Technologies and Expression Analysis (LTEA) Assay for Paternally Expressed 10 (PEG10) using HepaRG (AID 2283520);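 on AC50: PEG10 transcript by qRT-PCR normalised to ACTB GAPDH and POLR2A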
# Procedure, shortened: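 After 48 h exposure of differentiated HepaRG cells (0.5% DMSO vehicle, eight concentrations up to 100 uM, duplicates), PEG10 mRNA was measured by TaqMan qRT-PCR. Values were normalised to endogenous control genes and analysed bidirectionally against vehicle.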
# [4] = read-out: Nuclear factor NF-kappa-B p105 subunit (Homo sapiens) (UniProt P19838); assay: LTEA_HepaRG_NFKB1: Life Technologies and Expression Analysis (LTEA) Assay for Nuclear Factor Kappa B Subunit 1 (NFKB1) using HepaRG (AID 2283521);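 further: TaqMan qRT-PCR transcript normalised to ACTB GAPDH and POLR2A housekeeping genes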
# Procedure, shortened: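 Differentiated human HepaRG cells were exposed for 48 h in serum-free induction medium to eight concentrations (top 100 uM, half-log steps, 0.5% DMSO), in duplicate. NFKB1 mRNA was measured by TaqMan qRT-PCR, normalized to ACTB/GAPDH/POLR2A, and fitted bidirectionally against DMSO.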
# [5] = read-out: Protein phosphatase 2A (PPP2R4), PTPA (gene 5524); assay: LTEA_HepaRG_PPP2R4: Life Technologies and Expression Analysis (LTEA) Assay for Protein phosphatase 2A (PPP2R4) using HepaRG (AID 2283522)
# Procedure, shortened: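 Using HepaRG cultures maintained in 0.5% DMSO, chemicals are tested 48 h at up to 100 uM in duplicate. Induction or suppression of PPP2R4 mRNA, measured by qRT-PCR, is fitted bidirectionally against the vehicle baseline.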
# [6] = read-out: Phosphatase and tensin (PTEN), PTEN (gene 5728); assay: LTEA_HepaRG_PTEN: Life Technologies and Expression Analysis (LTEA) Assay for Phosphatase and tensin (PTEN) using HepaRG (AID 2283523)
# Procedure, shortened: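 HepaRG, 48 h exposure, 8-pt half-log series from 100 uM top, 0.5% DMSO vehicle, duplicates. Readout: Fluidigm qRT-PCR of PTEN transcript; housekeeping normalization (ACTB, GAPDH, POLR2A). Gain or loss fitted relative to DMSO baseline.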
# [7] = read-out: solute carrier (SLC22A1), SLC22A1 (gene 6580); assay: LTEA_HepaRG_SLC22A1: Life Technologies and Expression Analysis (LTEA) Assay for solute carrier (SLC22A1) using HepaRG (AID 2283524)
# Procedure, shortened: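 qRT-PCR readout (TaqMan, Fluidigm arrays) of SLC22A1 transcript, normalized to three housekeeping genes; bidirectional curve fit relative to 0.5% DMSO vehicle. Differentiated human HepaRG cells, 48 h chemical exposure, top concentration 100 uM, half-log steps, eight points.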
# [8] = read-out: Pyruvate Dehydrogenase Kinase 4 (PDK4), PDK4 (gene 5166); assay: LTEA_HepaRG_PDK4: Life Technologies and Expression Analysis (LTEA) Assay for Pyruvate Dehydrogenase Kinase 4 (PDK4) using HepaRG (AID 2283525)
# Procedure, shortened: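 HepaRG (human liver line), 48 h chemical exposure, 8-pt half-log CRC top 100 uM, 0.5% DMSO vehicle, duplicates. Readout: TaqMan qRT-PCR of PDK4 mRNA, housekeeping-normalized; gain/loss fit relative to DMSO baseline.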
# [9] = read-out: MicroRNA 122 (MIR122), gene 406906; assay: LTEA_HepaRG_MIR122: Life Technologies and Expression Analysis (LTEA) Assay for MicroRNA 122 (MIR122) using HepaRG (AID 2283516); further: the transcript read is the microRNA miR-122
# Procedure, shortened: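 Changes in transcript abundance, up or down relative to 0.5% DMSO vehicle, were scored after 48 h chemical treatment of HepaRG cells (maximum 100 uM). Quantification used TaqMan qRT-PCR normalized to housekeeping genes.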
# Nuclear factor NF-kappa-B p105 subunit (Homo sapiens), sequence (P19838 whole entry, looked up): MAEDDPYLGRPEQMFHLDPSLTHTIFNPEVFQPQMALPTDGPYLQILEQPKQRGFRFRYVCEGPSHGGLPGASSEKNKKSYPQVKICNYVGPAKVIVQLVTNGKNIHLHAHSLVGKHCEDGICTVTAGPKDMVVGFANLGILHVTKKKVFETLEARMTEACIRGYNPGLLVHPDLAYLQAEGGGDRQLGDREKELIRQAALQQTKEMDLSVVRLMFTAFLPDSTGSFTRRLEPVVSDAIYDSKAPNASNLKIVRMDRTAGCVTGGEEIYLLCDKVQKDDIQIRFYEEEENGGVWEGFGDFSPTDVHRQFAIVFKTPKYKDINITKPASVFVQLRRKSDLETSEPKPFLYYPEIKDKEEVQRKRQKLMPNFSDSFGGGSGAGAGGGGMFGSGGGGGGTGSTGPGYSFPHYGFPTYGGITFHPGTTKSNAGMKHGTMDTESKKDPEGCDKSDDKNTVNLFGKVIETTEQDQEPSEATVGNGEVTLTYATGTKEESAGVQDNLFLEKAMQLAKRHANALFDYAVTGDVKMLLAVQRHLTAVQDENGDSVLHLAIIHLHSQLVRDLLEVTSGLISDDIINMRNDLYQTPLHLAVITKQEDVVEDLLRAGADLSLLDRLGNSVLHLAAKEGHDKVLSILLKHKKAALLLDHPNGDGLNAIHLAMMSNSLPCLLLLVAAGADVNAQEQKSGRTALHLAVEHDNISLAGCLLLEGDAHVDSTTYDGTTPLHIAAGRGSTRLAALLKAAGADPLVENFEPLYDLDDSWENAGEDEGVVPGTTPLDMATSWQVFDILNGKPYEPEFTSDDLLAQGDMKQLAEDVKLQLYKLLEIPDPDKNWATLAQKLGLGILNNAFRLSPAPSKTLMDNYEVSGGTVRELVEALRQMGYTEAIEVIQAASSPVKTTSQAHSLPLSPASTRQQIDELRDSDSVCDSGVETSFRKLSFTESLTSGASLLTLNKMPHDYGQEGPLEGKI
smiles,measurement,setting,value
CN1COCN(Cc2cnc(Cl)s2)C1=N[N+](=O)[O-],outcome,[1],inactive
same,outcome,"MYC, MYC (gene 4609)",inactive
same,outcome,[2],inactive
same,outcome,[3],inactive
same,outcome,[4],inactive
same,outcome,[5],inactive
same,outcome,[6],inactive
same,outcome,[7],inactive
same,outcome,[8],inactive
S=C1NCCN1,outcome,[9],inactive
same,outcome,[1],inactive
same,outcome,"MYC, MYC (gene 4609)",inactive
same,outcome,[2],inactive
same,outcome,[3],inactive
same,outcome,[4],inactive
same,outcome,[5],inactive
same,outcome,[7],inactive
same,outcome,[8],inactive
COc1ccc(C(=CC(=O)N2CCOCC2)c2ccc(Cl)cc2)cc1OC,outcome,[9],inactive
same,outcome,[1],inactive
same,outcome,"MYC, MYC (gene 4609)",inactive
same,outcome,[2],inactive
same,AC50,[3],4.02 µM (active)
same,outcome,[4],inactive
same,outcome,[5],inactive
same,outcome,[7],inactive
same,outcome,[8],inactive
CC[C@H](C)[C@H]1O[C@]2(C=C[C@@H]1C)C[C@@H]1C[C@@H](C/C=C(\C)[C@@H](O[C@H]3C[C@H](OC)[C@@H](O[C@H]4C[C@H](OC)[C@@H](NC)[C@H](C)O4)[C@H](C)O3)[C@@H](C)/C=C/C=C3\CO[C@@H]4[C@H](O)C(C)=C[C@@H](C(=O)O1)[C@]34O)O2,AC50,[9],55.6 µM (active)
same,AC50,[1],29.4 µM (active)
same,AC50,"MYC, MYC (gene 4609)",32 µM (active)
same,AC50,[2],92.9 µM (active)
same,AC50,[3],13.3 µM (active)
same,AC50,[5],33.3 µM (active)
same,AC50,[6],23.5 µM (active)
same,AC50,[7],23.8 µM (active)
same,AC50,[8],91.9 µM (active)
CC1=NNC(=O)N(/N=C/c2cccnc2)C1,outcome,[9],inactive
same,outcome,[1],inactive
same,outcome,"MYC, MYC (gene 4609)",inactive
same,outcome,[2],inactive
same,outcome,[3],inactive
same,outcome,[4],inactive
same,outcome,[5],inactive
same,outcome,[6],inactive
same,outcome,[7],inactive
same,outcome,[8],inactive
O=c1ccc(=O)[nH][nH]1,outcome,[9],inactive
same,outcome,[1],inactive
same,outcome,"MYC, MYC (gene 4609)",inactive
same,outcome,[2],inactive
same,outcome,[3],inactive
same,outcome,[4],inactive
same,outcome,[5],inactive
same,outcome,[7],inactive
same,outcome,[8],inactive
Nc1nc(N)nc(NC2CC2)n1,outcome,[9],inactive
same,outcome,[1],inactive
same,outcome,"MYC, MYC (gene 4609)",inactive
same,outcome,[2],inactive
same,outcome,[3],inactive
same,outcome,[4],inactive
same,outcome,[5],inactive
same,outcome,[6],inactive
same,outcome,[7],inactive
same,outcome,[8],inactive
CCOP(=O)(NC(C)C)Oc1ccc(SC)c(C)c1 (centres undefined),outcome,[1],inactive
same,outcome,"MYC, MYC (gene 4609)",inactive
same,outcome,[2],inactive
same,AC50,[3],50 µM (active)
same,outcome,[4],inactive
same,outcome,[5],inactive
same,outcome,[6],inactive
same,outcome,[7],inactive
same,outcome,[8],inactive
CC(C)[C@H](C(=O)O[C@H](C#N)c1cccc(Oc2ccccc2)c1)c1ccc(Cl)cc1,outcome,[9],inactive
same,outcome,[1],inactive
same,outcome,"MYC, MYC (gene 4609)",inactive
same,AC50,[2],50 µM (active)
same,AC50,[3],30.3 µM (active)
same,outcome,[4],inactive
same,outcome,[5],inactive
same,outcome,[6],inactive
same,outcome,[7],inactive
same,outcome,[8],inactive
CCOP(=S)(OCC)Oc1ccc2c(C)c(Cl)c(=O)oc2c1,AC50,[9],50 µM (active)
same,outcome,[1],inactive
same,AC50,"MYC, MYC (gene 4609)",50 µM (active)
same,outcome,[2],inactive
same,AC50,[3],13.2 µM (active)
same,outcome,[5],inactive
same,AC50,[7],70 µM (active)
same,AC50,[8],0.837 µM (active)
CC(C)N(C(=O)SCC(Cl)=C(Cl)Cl)C(C)C,outcome,[9],inactive
same,outcome,[1],inactive
same,outcome,"MYC, MYC (gene 4609)",inactive
same,outcome,[2],inactive
same,outcome,[3],inactive
same,outcome,[5],inactive
same,outcome,[6],inactive
same,outcome,[7],inactive
same,outcome,[8],inactive
CCOP(=O)(OCC)Oc1cc(C)nc(C(C)C)n1,outcome,[9],inactive
same,outcome,[1],inactive
same,outcome,"MYC, MYC (gene 4609)",inactive
same,outcome,[2],inactive
same,outcome,[3],inactive
same,outcome,[5],inactive
same,outcome,[6],inactive
same,outcome,[7],inactive
same,outcome,[8],inactive
CSc1nc(NC(C)C)nc(NC(C)C)n1,AC50,[9],50 µM (active)
same,outcome,[1],inactive
same,outcome,"MYC, MYC (gene 4609)",inactive
same,outcome,[2],inactive
same,AC50,[3],22.5 µM (active)
same,outcome,[5],inactive
same,AC50,[7],34.4 µM (active)
same,outcome,[8],inactive
CCCCOC(=O)c1ccccc1C(=O)O,outcome,[9],inactive
same,outcome,[1],inactive
same,outcome,"MYC, MYC (gene 4609)",inactive
same,outcome,[2],inactive
same,outcome,[3],inactive
same,outcome,[4],inactive
same,outcome,[5],inactive
same,outcome,[6],inactive
same,outcome,[7],inactive
same,outcome,[8],inactive
C[N+]1(C)CCCCC1,outcome,[1],inactive
same,outcome,"MYC, MYC (gene 4609)",inactive
same,outcome,[2],inactive
same,outcome,[3],inactive
same,outcome,[4],inactive
same,outcome,[5],inactive
same,outcome,[6],inactive
same,outcome,[7],inactive
same,outcome,[8],inactive
COc1cccc(C(=O)NN(C(=O)c2cc(C)cc(C)c2)C(C)(C)C)c1C,outcome,[9],inactive
same,outcome,[1],inactive
same,outcome,"MYC, MYC (gene 4609)",inactive
same,outcome,[2],inactive
same,outcome,[3],inactive
same,outcome,[4],inactive
same,outcome,[5],inactive
same,AC50,[8],69.7 µM (active)
Cc1nn(-c2cc(NS(C)(=O)=O)c(Cl)cc2Cl)c(=O)n1C(F)F,outcome,[9],inactive
same,outcome,[1],inactive
same,outcome,"MYC, MYC (gene 4609)",inactive
same,outcome,[2],inactive
same,outcome,[3],inactive
same,outcome,[5],inactive
same,outcome,[6],inactive
same,outcome,[7],inactive
same,outcome,[8],inactive
